According to PubChem BioAssay (NCATS):
Calls of active or inactive are those of the source. Calls come from the whole dose curve.

Assay: qHTS drug screen for cell cycle checkpoint inhibitors in PARPi-resistant BRCA-mutant ovarian cancer cell lines. (AID 1963452)
Conditions: PEO1/OlaR viability, CellTiter-Glo luminescence, 96 h, stronger effect = lower value
From the text: Women's Malignancies Branch, Center for Cancer Research (CCR),
National Cancer Institute (NCI), National Institutes of Health (NIH), Bethesda, MD
Poly (ADP-ribose) polymerase inhibitors (PARPis) have changed the treatment paradigm in breast cancer gene (BRCA) - mutant high-grade serous ovarian carcinoma (HGSC). However, most patients eventually develop resistance to PARPis, highlighting an unmet need for improved therapeutic strategies. Using high-throughput drug screens, we identified ataxia telangiectasia and rad3-related protein/checkpoint kinase 1 (CHK1) pathway inhibitors as cytotoxic and further validated the activity of the CHK1 inhibitor (CHK1i) prexasertib in PARPi-sensitive and -resistant BRCA-mutant HGSC cells and xenograft mouse models. CHK1i monotherapy induced DNA damage, apoptosis, and tumor size reduction. We then conducted a phase 2 study (NCT02203513) of prexasertib in patients with BRCA-mutant HGSC. The treatment was well tolerated but yielded an objective response rate of 6% (1 of 17; one partial response) in patients with previous PARPi treatment. […] BRCA reversion mutation in previously PARPi-treated BRCA-mutant patients was not associated with resistance to CHK1i.
Among others, 1082 oncology drugs, both approved and investigational, were prioritized based on their status in clinical trial development. […] Drugs with average Z-AUC values less than -1.0 in all three cell lines were classified as "hits" resulting in 151 oncology drug hits. The screen also confirmed cross-resistance between olaparib and other PARPis (rucaparib, niraparib, and talazoparib) in PARPi-resistant PEO1/OlaR and PEO4.
[1] G. L. Lin, K. M. Wilson, M. Ceribelli, B. Z. Stanton, P. J. Woo, S. Kreimer, E. Y. Qin, X. Zhang, J. Lennon, S. Nagaraja, P. J. Morris, M. Quezada, S. M. Gillespie, D. Y. Duveau, A. M. Michalowski, P. Shinn, R. Guha, M. Ferrer, C. Klumpp-Thomas, S. Michael, C. McKnight, P. Minhas, Z. Itkin, E. H. Raabe, L. Chen, R. Ghanem, A. C. Geraghty, L. Ni, K. I. Andreasson, N. A. Vitanza, K. E.Warren, C. J. Thomas, M. Monje, Therapeutic strategies for diffuse midline glioma from high-throughput combination drug screening. Sci. Transl. Med. 11, (2019).
[2] T. M. Yamamoto, A. McMellen, Z. L. Watson, J. Aguilera, R. Ferguson, E. Nurmemmedov, T. Thakar, G. L. Moldovan, H. Kim, D. M. Cittelly, A. M. Joglar, E. P. Brennecke, H. Wilson, K. Behbakht, M. J. Sikora, B. G. Bitler, Activation of Wnt signaling promotes olaparib resistant ovarian cancer. Mol. Carcinog. 58, 1770 - 1782 (2019).
PROTOCOL TABLE (as described by Inglese J, Shamu CE and Guy RK. 2007)
SEQUENCE No. (e.g., 1, 2, 3, etc.); […] (e.g., Cells, Incubation, Reagent, etc.); VALUE; DESCRIPTION.
1; Compounds; 20nL; 1536-well white tissue culture-treated plates.
2; Cells; 5 uL; PEO1, PEO4, and PEO1/OlaR cells at 600 cells per well.
3; Incubation; 96 hr; 37C, 95% humidity, 5% CO2.
4; Reagent; 3 uL; CellTiter-Glo (Promega).
5; Incubation; 15 min; room temperature.
6; Detection; Luminescence, PHERAstar (BMG Labtech) plate reader.
NOTES (numbers refer to Sequence numbers above)
1. MIPE 5.0 compounds were acoustically dispensed by Echo Acoustic Liquid Handler (Beckman Coulter Life Sciences). Each compound was plated at an 11-point concentration range with 1:3 dilution. Bortezomib, a proteasome inhibitor (final concentration, 20 uM), was used as a positive.
2. PEO1, PEO4, and PEO1/OlaR were trypsinized and dispensed in 5 uLof growth medium using a Multidrop Combi dispenser at a density of 600 cells per well to allow compounds to be present during the exponential growth phase.
3. Plates were incubated for 96 hours at standard incubator conditions and covered by a stainless steel gasketed lid to prevent evaporation.
4. Three microliters of CellTiter-Glo (Promega) were added to each well.
5. Plates were incubated at room temperature for 15 min with a stainless-steel lid in place.
6. Luminescence readings were taken using PHERAstar (BMG Labtech). […]

[1] = measured here: PEO1 parental Z-AUC

SMILES | Z-AUC | Z-AUC [1] | Z-AUC (measured here: PEO4 Z-AUC)
CCCCC(F)(F)[C@@]1(O)CC[C@H]2[C@H](CC(=O)[C@@H]2CCCCCCC(=O)O)O1 | -0.514 (inactive) | 0.401 | 0.738
COc1ccnc(CS(=O)c2nc3ccc(OC(F)F)cc3[nH]2)c1OC (configuration not stated) | 1.71 (inactive) | 1.02 | 1.19
Cc1nc(C(=O)NCC(=O)O)c(O)c2ccc(Oc3ccccc3)cc12 | 1.39 (inactive) | 0.88 | 0.853
O=C(c1ccc(C(=O)N2CCC(N3CCCC3)CC2)c(Nc2ccccc2)c1)N1CCC(N2CCCC2)CC1 | 0.276 (inactive) | 0.308 | 0.42
C[C@@]1(c2cc(-c3cncnc3)c(F)cc2F)CCSC(N)=N1 | 0.854 (inactive) | 0.822 | 0.652
O=C(Nc1ccc(OC(F)(F)F)cc1)c1sccc1NCc1ccnc2ccccc12 | 0.246 (inactive) | -0.378 | -0.233
N[C@@H](CC(=O)N1CCn2c(nnc2C(F)(F)F)C1)Cc1cc(F)c(F)cc1F | 0.69 (inactive) | 0.734 | 0.789
CCN1CCN(c2ccc(Nc3cc(N(C)C(=O)Nc4c(Cl)c(OC)cc(OC)c4Cl)ncn3)cc2)CC1 | 0.0169 (inactive) | -0.00584 | 0.0335
COc1cc(Nc2nc3ccccc3nc2NS(=O)(=O)c2ccc(NC(=O)c3ccc(C)c(OC)c3)cc2)cc(OC)c1 | -0.848 (inactive) | -0.462 | -0.582
O=C(NCCCCN1CCOCC1)c1cc2ccccc2o1 | 1.41 (inactive) | 1.22 | 1.23
Cn1cnc(-c2cc3nccc(Oc4ccc(NC(=S)NC(=O)Cc5ccccc5)cc4F)c3s2)c1 | -0.0485 (inactive) | 0.327 | 0.301
C[C@H](c1ccc(F)cc1CCCC(=O)O)N(c1cc(F)ccc1F)S(=O)(=O)c1ccc(Cl)cc1 | -0.634 (inactive) | -0.271 | -0.797
CNc1nc(Nc2ccc(C(=O)N3CCOCC3)cc2OC)ncc1Cl | -0.915 (inactive) | -0.00443 | 0.143
Cc1cnc(CNC(=O)c2c(=O)c3ccc(N4CCCN(C)CC4)nc3n3c2sc2ccccc23)cn1 | -0.335 (inactive) | -0.603 | 0.0193
